Assay results published in PubChem BioAssay AID431 (Sanford-Burnham Center for Chemical Genomics, 2006).
The campaign covered roughly 63,000 compounds. About 1,100 (1.7%) were called active. This excerpt belongs to a sample that is enriched for actives. Measured potencies and affinities stand elsewhere. Unmarked numbers belong to inactive results.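 Rule for the calls: active = compounds whose percent cytotoxicity in the single-dose primary screen, scaled between solvent and toxic-drug controls, exceeds 50; inactive = the rest.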

Experiment: cytotoxicity in KRAS-transformed pancreatic duct cells, primary screen, cell-based, fluorescence, HTS (AID 431);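 note: 0% = DMSO solvent wells and 100% = doxorubicin-treated wells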
Conditions: HPDE-C7K KRASV12 cells, Alamar Blue viability, 48 h; at 10 µM; hits give high values

SMILES	cytotoxicity
COCCn1nnnc1CN1CCC(NC(=O)c2ccc(Br)cc2)CC1	-2.4%
OC1CCCN(Cc2cccc3ccccc23)C1 (centres undefined)	9.5%
CC1=CC(C)C2C(=O)N(CCC[N+](C)(C)C)C(=O)C2C1 (centres undefined)	14.9%
NS(=O)(=O)c1ccc(NC=C2C(=O)OC3(CCCCC3)OC2=O)cc1	8.5%
CCCC(=O)CN1C(=O)C2(OCCO2)c2ccccc21	-6.1%
CC(=O)c1cccc(NC(=O)CC2SC(N3CCCCC3)=NC2=O)c1 (centres undefined)	-7.4%
O=C(Nc1ccc(Br)cc1F)c1ccncc1	-12.6%
Clc1ccc(COn2nnc3ccccc32)c(Cl)c1	0.9%
CCOc1ccc(NC(=O)c2cccc(-n3cnnn3)c2)cc1	-18%
CN(C)c1ccc(C(=O)c2ccc(N(C)C)c(N)c2)cc1N	46%
c1csc(-c2cnc3ccccc3n2)c1	3.7%
CCOC(=O)C1CCN(C(=O)c2oc3ccc(S(=O)(=O)N4CC(C)CC(C)C4)cc3c2C)CC1 (centres undefined)	5.5%
C=CCn1cnc2c(c1=O)c1nc3ccccc3nc1n2/N=C/c1ccccn1	-21.9%
CC[C@H](C)C(=O)O[C@H]1C[C@@H](C)C=C2C=C[C@H](C)[C@H](CC[C@@H]3C[C@@H](O)CC(=O)O3)[C@H]21	55.1% (active)
CCN(CC)S(=O)(=O)c1ccc2oc(C(=O)N3CCCCCC3)c(C)c2c1	7.8%
CCS(=O)(=O)N1CCN(c2ccccc2F)CC1	-12.1%
CNc1sc(C(=O)c2cccs2)c(N)c1-c1nc2ccccc2s1	33.2%
Cc1cc(NCCCN)nc(-c2ccccc2O)n1	22.2%
Cc1cccc(S(=O)(=O)Nc2cccc(-c3cn4ccsc4n3)c2)c1	31.3%
O=C(Cc1cccs1)N1CCCC(c2nc3c(nnn3Cc3ccc(F)cc3)c(=O)[nH]2)C1 (centres undefined)	8.4%
CCCCn1c(NC(=O)c2ccccc2)c(C#N)c2nc3ccccc3nc21	112% (active)
N#C/C(C(=O)N1CCOCC1)=C1\Nc2ccccc2S1	14.5%
CCSc1nc2sc3c(c2c2nnc(SCC(=O)NCc4ccco4)n12)CCCC3	8.1%
O=C(CSc1n[nH]c(-c2ccncc2)n1)NC1CCS(=O)(=O)C1 (centres undefined)	-7.5%

SMILES	cytotoxicity
Cc1nc2c(C(=O)O)cnn2c(C)c1Cc1ccccc1F	-2.2%
Cc1onc(-c2ccccc2Cl)c1C(N)=O	8%
Cc1nc2ccccc2c(=O)n1/N=C/c1ccc(O)cc1	24.4%
Nc1nonc1C(=O)NCCNCc1cc(Br)ccc1OCc1ccccc1F	17.1%
Cc1ccc2[nH]c(=O)c(CN(Cc3ccc4c(c3)OCO4)Cc3nnnn3C3CCCC3)cc2c1	-0.4%
COc1ccc(C(=O)CSc2nnc(-c3ccco3)n2C)cc1	5.8%
O=C(NC1CC2CCCC(C1)N2C1CC1)NC12CC3CC(CC(C3)C1)C2 (centres undefined)	5.1%
CC(=O)Nc1ccc(OC(F)(F)C(F)C(F)(F)F)c(NC(C)=O)c1 (centres undefined)	-5.3%
COc1cc(-c2c(C#N)c(N)nc3c2CCCC3)ccc1O	-23.5%
Cc1cc(=S)n(-c2ccccc2)n1C	-7.8%
CCOc1cc2nc(-c3ccc(OC)c(OC)c3)nc(N3CCOCC3)c2cc1OC	74.8% (active)
Cc1cc(C)c2[nH]c(=O)c(CN(Cc3ccco3)C(=O)C3CCCO3)cc2c1 (centres undefined)	-35.5%
Oc1cccc2ccc(Nc3ccccn3)nc12	124% (active)
Cc1cc(NC(c2cccnc2)c2ccc3cccnc3c2O)no1 (centres undefined)	24.3%
O=C(CSc1nc2ccccc2s1)Nc1ncccn1	-2%
COc1cccc(C(=O)CSc2nnc(CNc3nc(-c4ccccc4)cs3)n2C)c1	-0.3%
FC(F)(F)c1cccc(CN2CCCCCC2)c1	-5.3%
Cc1ccc2c(c1)N(C(C)C(=O)NCCc1ccccc1)C(=O)CO2 (centres undefined)	-4.9%
CCOC(=O)Nc1ccc2c(c1)Sc1ccccc1N2C(=O)CCN1CCOCC1	1.2%
Cc1ccc(S(=O)(=O)CC(c2ccccc2)N2CCOCC2)cc1 (centres undefined)	-3.6%
CCCc1nnc(NC(=O)c2c(O)c3cccc4c3n(c2=O)CCC4)s1	7.3%
NC1=NC2(CCCCC2)n2c(nc3ccccc32)N1	19%
CC(C)N1CC=C2C(C#N)=C(N)C(C#N)(C#N)C(c3ccccc3)C2C1 (centres undefined)	27.9%
O=C(NCc1ccco1)c1cc2ccccc2o1	7.8%

SMILES	cytotoxicity
OCCNCc1ccc(OC2CCCC2)cc1	5.4%
Cn1c(NCCCN2CCOCC2)nc2c1c(=O)n(Cc1ccc(Cl)cc1Cl)c(=O)n2C	50.6% (active)
COc1ccc(C(C(O)C(=O)c2c[nH]c3ccccc23)N2CCN(c3ccc(OC)cc3)CC2)cc1 (centres undefined)	50.4% (active)
COC(=O)C1=C(C)n2nnnc2NC1c1ccc(Cl)cc1 (centres undefined)	69.3% (active)
Cc1ccc(O)c(Sc2cc(C)ccc2O)c1	65.2% (active)
Cc1ccc(-c2cc(-c3ccc(Cl)cc3)c(C#N)c(N)n2)o1	74.2% (active)
Cc1nc(NCc2ccco2)c2c3c(sc2n1)CCC3	52% (active)
Cc1cccc(-n2c(CCCN3C(=O)c4ccccc4C3=O)nc3ccccc3c2=O)n1	-9.8%
CCOC(=O)c1nc2ccccc2s1	-9.2%
O=C(Nc1nnc(-c2ccccc2Cl)o1)c1ccc(S(=O)(=O)N2CCCCCC2)cc1	43.8%
CCOc1cc(C2c3c(n[nH]c3C)C(=O)N2c2ccc(Br)cc2)ccc1O (centres undefined)	21.7%
COC(=O)c1cc(N2C(=O)C3C(C2=O)C2(C)C=CC3(C)O2)ccc1Cl (centres undefined)	8%
CN1C(=O)CC(N2CCN(CC(=O)N3CCCC3)CC2)C1=O (centres undefined)	-1.8%
CCCn1c(C)nc2c(c1=O)c1nc3ccccc3nc1n2CCC1=CCCCC1	16.1%
CC1(C)C(=O)Nc2ccccc2N1C(=O)CN1C(=O)c2ccccc2C1=O	-3.5%
CCC1CCCCN1CCNC(=O)C1CCN(S(=O)(=O)c2c(C)noc2C)CC1 (centres undefined)	-6.9%
O=C1CCC(=O)N1c1cccc(-c2nc3ccccc3o2)c1	1.5%
COc1cccc2c1C(=O)c1c(O)c3c(c(O)c1C2=O)C[C@@](O)(C(=O)CO)C[C@@H]3O[C@H]1C[C@H](N)[C@H](O)[C@H](C)O1	98.7% (active)
COc1ccc(S(=O)(=O)n2ccnc2)c2cccnc12	-6.2%
CCCSc1nnc(Sc2nnnn2-c2ccccc2)s1	88.2% (active)
C=CCNc1ncnc2c1ncn2C1OC(CO)C(O)C1O (centres undefined)	53.6% (active)
CCOc1ccccc1Oc1ccc(C(F)(F)F)cn1	-8.8%
CC(c1ccccc1)n1cc(C(=O)NCc2ccccn2)nn1 (centres undefined)	-7.5%
CN1CCN(S(=O)(=O)c2ccc(NC(=O)c3cccs3)cc2)CC1	-16.7%

SMILES	cytotoxicity
O=C(NCc1ccncc1)c1c(F)c(F)c(F)c(F)c1F	-8.2%
CC(C)(CSc1nncn1N)NS(=O)(=O)c1ccc(Cl)cc1	0%
O=c1c2ccccc2[nH]c(=S)n1CCN1CCN(Cc2ccccc2)CC1	0.6%
CC(Oc1ccc(Cl)cc1Cl)C(=O)NCCCn1ccnc1 (centres undefined)	2.8%
Cc1ccc(CCNc2ccccc2)c[n+]1[O-]	-10.6%
O=C(Cc1ccc(Cl)cc1)Nc1ccc(-c2nnc(-c3ccco3)o2)cc1	4.4%
Fc1cccc2sc(Nc3nnc(-c4ccco4)o3)nc12	29.2%
CCOc1ccc(S(=O)(=O)Nc2cc(Cl)ccc2O)cc1	64.5% (active)
CC1CC(C)CN(c2nc3c(c(=O)[nH]c(=O)n3C)n2CCSc2nc3ccccc3o2)C1 (centres undefined)	2.4%
O=C(c1cccc(Cl)c1)N1CCN(c2ccccn2)CC1	-21.5%
COc1cc(C2C3=C(Nc4ncnn42)c2ccccc2CC3)cc(OC)c1OC (centres undefined)	62.6% (active)
O=C1c2ccccc2C(=O)N1CCc1nc(-c2cccnc2)no1	-7.3%
Nc1c(N2CCN(c3ccccc3)CC2)c2ccccc2oc1=O	-3.7%
CCn1nnnc1SCCSc1nnnn1CC	9.6%
Oc1ccccc1C1Nc2cccc3cccc(c23)N1	-2.4%
O=C(CN1CCN(c2ccccn2)CC1)N1c2ccccc2Sc2ccc(C(F)(F)F)cc21	17%
COc1ccc(-c2cc(=O)n(-c3nc4ccccc4[nH]3)[nH]2)cc1	10.5%
COc1ccc(NC(=O)C2CC2)cc1-n1cnnn1	-12.2%
Cc1ccc(NC(=O)c2cc(NC(=O)c3ccco3)ccc2N2CCCCC2)cc1	19.3%
COc1cc(C2C(C(=O)OC(C)C)=C(C)Nc3ncnn32)cc(OC)c1OC (centres undefined)	3.4%
Cc1nc2ccc3nc(NC(=O)c4ccc5c(c4)OCCO5)sc3c2s1	-0.1%
CC1CCCC(C)N1C(=O)Cn1c(=O)sc2ccccc21 (centres undefined)	0.8%
